The source of these data is article PMC12529666, “Dysregulation of AGO2-miRNA dynamics underlies the AGO2-associated Lessel–Kreienkamp syndrome”.

Substitutions are numbered along the chain they refer to.

First the molecules themselves.
B1: GTATCCTG (ssRNA)
RNA 1: GAGUUCUACAGUCCGACGAUCCCAACGUAUCCUGCACCUGGAAUUCUCGGGUGCCAA
RNA 2: UGGAGUGUGACAAUGGUGUUUG
DNA 1: GATCGTCGGACTGTAGAACTC
DNA 2: TTGGCACCCGAGAATTCCA
modifications: constant regions annealed to DNA blockers; guide miR-122 5' phosphate
B2: GTACCTTA (ssRNA)
RNA 1: B1 RNA 1 with U30C, C32U, G34A
RNA 2: UGGAGUGUGACAAUGGUGUUUG
DNA 1: GATCGTCGGACTGTAGAACTC
DNA 2: TTGGCACCCGAGAATTCCA
modifications: constant regions annealed to DNA blockers; guide miR-122 5' phosphate
B3: ATGTCTTG (ssRNA)
RNA 1: B1 RNA 1 with G27A, A29G, C32U
RNA 2: UGGAGUGUGACAAUGGUGUUUG
DNA 1: GATCGTCGGACTGTAGAACTC
DNA 2: TTGGCACCCGAGAATTCCA
modifications: constant regions annealed to DNA blockers; guide miR-122 5' phosphate
B4: ATGCCTCG (ssRNA)
RNA 1: B1 RNA 1 with G27A, A29G, U30C, C32U, U33C
RNA 2: UGGAGUGUGACAAUGGUGUUUG
DNA 1: GATCGTCGGACTGTAGAACTC
DNA 2: TTGGCACCCGAGAATTCCA
modifications: constant regions annealed to DNA blockers; guide miR-122 5' phosphate
B5: ACGCCCCG (ssRNA)
RNA 1: B1 RNA 1 with G27A, U28C, A29G, U30C, U33C
RNA 2: UGGAGUGUGACAAUGGUGUUUG
DNA 1: GATCGTCGGACTGTAGAACTC
DNA 2: TTGGCACCCGAGAATTCCA
modifications: constant regions annealed to DNA blockers; guide miR-122 5' phosphate
B6: GCATCCTG (ssRNA)
RNA 1: B1 RNA 1 with U28C
RNA 2: UGGAGUGUGACAAUGGUGUUUG
DNA 1: GATCGTCGGACTGTAGAACTC
DNA 2: TTGGCACCCGAGAATTCCA
modifications: constant regions annealed to DNA blockers; guide miR-122 5' phosphate
B7: ATACCTTA (ssRNA)
RNA 1: B1 RNA 1 with G27A, U30C, C32U, G34A
RNA 2: UGGAGUGUGACAAUGGUGUUUG
DNA 1: GATCGTCGGACTGTAGAACTC
DNA 2: TTGGCACCCGAGAATTCCA
modifications: constant regions annealed to DNA blockers; guide miR-122 5' phosphate
B8: ATATTTTG (ssRNA)
RNA 1: B1 RNA 1 with G27A, C31U, C32U
RNA 2: UGGAGUGUGACAAUGGUGUUUG
DNA 1: GATCGTCGGACTGTAGAACTC
DNA 2: TTGGCACCCGAGAATTCCA
modifications: constant regions annealed to DNA blockers; guide miR-122 5' phosphate
B9: GCGTTTTG (ssRNA)
RNA 1: B1 RNA 1 with U28C, A29G, C31U, C32U
RNA 2: UGGAGUGUGACAAUGGUGUUUG
DNA 1: GATCGTCGGACTGTAGAACTC
DNA 2: TTGGCACCCGAGAATTCCA
modifications: constant regions annealed to DNA blockers; guide miR-122 5' phosphate
B10: ATACCTTG (ssRNA)
RNA 1: B1 RNA 1 with G27A, U30C, C32U
RNA 2: UGGAGUGUGACAAUGGUGUUUG
DNA 1: GATCGTCGGACTGTAGAACTC
DNA 2: TTGGCACCCGAGAATTCCA
modifications: constant regions annealed to DNA blockers; guide miR-122 5' phosphate
B11: ATGTTCTG (ssRNA)
RNA 1: B1 RNA 1 with G27A, A29G, C31U
RNA 2: UGGAGUGUGACAAUGGUGUUUG
DNA 1: GATCGTCGGACTGTAGAACTC
DNA 2: TTGGCACCCGAGAATTCCA
modifications: constant regions annealed to DNA blockers; guide miR-122 5' phosphate
B12: ATACCCCG (ssRNA)
RNA 1: B1 RNA 1 with G27A, U30C, U33C
RNA 2: UGGAGUGUGACAAUGGUGUUUG
DNA 1: GATCGTCGGACTGTAGAACTC
DNA 2: TTGGCACCCGAGAATTCCA
modifications: constant regions annealed to DNA blockers; guide miR-122 5' phosphate
B13: GTATCTCG (ssRNA)
RNA 1: B1 RNA 1 with C32U, U33C
RNA 2: UGGAGUGUGACAAUGGUGUUUG
DNA 1: GATCGTCGGACTGTAGAACTC
DNA 2: TTGGCACCCGAGAATTCCA
modifications: constant regions annealed to DNA blockers; guide miR-122 5' phosphate
B14: ATATTTCG (ssRNA)
RNA 1: B1 RNA 1 with G27A, C31U, C32U, U33C
RNA 2: UGGAGUGUGACAAUGGUGUUUG
DNA 1: GATCGTCGGACTGTAGAACTC
DNA 2: TTGGCACCCGAGAATTCCA
modifications: constant regions annealed to DNA blockers; guide miR-122 5' phosphate
B15: ACATCTCG (ssRNA)
RNA 1: B1 RNA 1 with G27A, U28C, C32U, U33C
RNA 2: UGGAGUGUGACAAUGGUGUUUG
DNA 1: GATCGTCGGACTGTAGAACTC
DNA 2: TTGGCACCCGAGAATTCCA
modifications: constant regions annealed to DNA blockers; guide miR-122 5' phosphate
B16: GTGTTCTG (ssRNA)
RNA 1: B1 RNA 1 with A29G, C31U
RNA 2: UGGAGUGUGACAAUGGUGUUUG
DNA 1: GATCGTCGGACTGTAGAACTC
DNA 2: TTGGCACCCGAGAATTCCA
modifications: constant regions annealed to DNA blockers; guide miR-122 5' phosphate
B17: GTGTCCTG (ssRNA)
RNA 1: B1 RNA 1 with A29G
RNA 2: UGGAGUGUGACAAUGGUGUUUG
DNA 1: GATCGTCGGACTGTAGAACTC
DNA 2: TTGGCACCCGAGAATTCCA
modifications: constant regions annealed to DNA blockers; guide miR-122 5' phosphate
B18: GTATCCCG (ssRNA)
RNA 1: B1 RNA 1 with U33C
RNA 2: UGGAGUGUGACAAUGGUGUUUG
DNA 1: GATCGTCGGACTGTAGAACTC
DNA 2: TTGGCACCCGAGAATTCCA
modifications: constant regions annealed to DNA blockers; guide miR-122 5' phosphate
B19: ATGCCCTG (ssRNA)
RNA 1: B1 RNA 1 with G27A, A29G, U30C
RNA 2: UGGAGUGUGACAAUGGUGUUUG
DNA 1: GATCGTCGGACTGTAGAACTC
DNA 2: TTGGCACCCGAGAATTCCA
modifications: constant regions annealed to DNA blockers; guide miR-122 5' phosphate
B20: GCGTTCTG (ssRNA)
RNA 1: B1 RNA 1 with U28C, A29G, C31U
RNA 2: UGGAGUGUGACAAUGGUGUUUG
DNA 1: GATCGTCGGACTGTAGAACTC
DNA 2: TTGGCACCCGAGAATTCCA
modifications: constant regions annealed to DNA blockers; guide miR-122 5' phosphate
B21: GCGTCTCG (ssRNA)
RNA 1: B1 RNA 1 with U28C, A29G, C32U, U33C
RNA 2: UGGAGUGUGACAAUGGUGUUUG
DNA 1: GATCGTCGGACTGTAGAACTC
DNA 2: TTGGCACCCGAGAATTCCA
modifications: constant regions annealed to DNA blockers; guide miR-122 5' phosphate
B22: ATATCCTG (ssRNA)
RNA 1: B1 RNA 1 with G27A
RNA 2: UGGAGUGUGACAAUGGUGUUUG
DNA 1: GATCGTCGGACTGTAGAACTC
DNA 2: TTGGCACCCGAGAATTCCA
modifications: constant regions annealed to DNA blockers; guide miR-122 5' phosphate
B23: GTGTTCCG (ssRNA)
RNA 1: B1 RNA 1 with A29G, C31U, U33C
RNA 2: UGGAGUGUGACAAUGGUGUUUG
DNA 1: GATCGTCGGACTGTAGAACTC
DNA 2: TTGGCACCCGAGAATTCCA
modifications: constant regions annealed to DNA blockers; guide miR-122 5' phosphate

Sequence of AGO2 L192P (Q9UKV8 whole entry L192P/S387D/S824A/S828D/S831D/S834A): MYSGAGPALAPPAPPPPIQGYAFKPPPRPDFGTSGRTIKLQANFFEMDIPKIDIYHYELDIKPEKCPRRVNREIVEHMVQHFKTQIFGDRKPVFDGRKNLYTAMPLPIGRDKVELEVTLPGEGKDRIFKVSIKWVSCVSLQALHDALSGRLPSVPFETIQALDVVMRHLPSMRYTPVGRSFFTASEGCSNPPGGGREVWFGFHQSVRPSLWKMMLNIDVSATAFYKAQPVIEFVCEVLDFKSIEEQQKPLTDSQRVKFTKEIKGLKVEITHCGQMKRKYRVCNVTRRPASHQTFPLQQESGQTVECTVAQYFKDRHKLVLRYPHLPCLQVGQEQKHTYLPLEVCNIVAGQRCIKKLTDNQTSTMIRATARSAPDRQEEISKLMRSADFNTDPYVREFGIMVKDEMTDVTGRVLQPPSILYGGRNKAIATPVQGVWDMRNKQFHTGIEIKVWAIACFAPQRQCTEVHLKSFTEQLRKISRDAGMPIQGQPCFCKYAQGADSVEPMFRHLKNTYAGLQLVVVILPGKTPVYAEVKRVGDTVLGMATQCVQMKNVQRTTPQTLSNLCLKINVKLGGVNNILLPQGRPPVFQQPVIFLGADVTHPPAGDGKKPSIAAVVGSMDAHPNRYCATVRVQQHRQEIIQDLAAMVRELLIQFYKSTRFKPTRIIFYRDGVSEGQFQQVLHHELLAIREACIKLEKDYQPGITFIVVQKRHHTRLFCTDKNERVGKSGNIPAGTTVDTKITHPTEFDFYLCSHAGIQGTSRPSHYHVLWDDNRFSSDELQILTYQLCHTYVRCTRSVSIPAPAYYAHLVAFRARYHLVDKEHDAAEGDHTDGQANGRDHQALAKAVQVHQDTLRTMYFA
Sequence of AGO2 A367P (Q9UKV8 whole entry A367P/S387D/S824A/S828D/S831D/S834A): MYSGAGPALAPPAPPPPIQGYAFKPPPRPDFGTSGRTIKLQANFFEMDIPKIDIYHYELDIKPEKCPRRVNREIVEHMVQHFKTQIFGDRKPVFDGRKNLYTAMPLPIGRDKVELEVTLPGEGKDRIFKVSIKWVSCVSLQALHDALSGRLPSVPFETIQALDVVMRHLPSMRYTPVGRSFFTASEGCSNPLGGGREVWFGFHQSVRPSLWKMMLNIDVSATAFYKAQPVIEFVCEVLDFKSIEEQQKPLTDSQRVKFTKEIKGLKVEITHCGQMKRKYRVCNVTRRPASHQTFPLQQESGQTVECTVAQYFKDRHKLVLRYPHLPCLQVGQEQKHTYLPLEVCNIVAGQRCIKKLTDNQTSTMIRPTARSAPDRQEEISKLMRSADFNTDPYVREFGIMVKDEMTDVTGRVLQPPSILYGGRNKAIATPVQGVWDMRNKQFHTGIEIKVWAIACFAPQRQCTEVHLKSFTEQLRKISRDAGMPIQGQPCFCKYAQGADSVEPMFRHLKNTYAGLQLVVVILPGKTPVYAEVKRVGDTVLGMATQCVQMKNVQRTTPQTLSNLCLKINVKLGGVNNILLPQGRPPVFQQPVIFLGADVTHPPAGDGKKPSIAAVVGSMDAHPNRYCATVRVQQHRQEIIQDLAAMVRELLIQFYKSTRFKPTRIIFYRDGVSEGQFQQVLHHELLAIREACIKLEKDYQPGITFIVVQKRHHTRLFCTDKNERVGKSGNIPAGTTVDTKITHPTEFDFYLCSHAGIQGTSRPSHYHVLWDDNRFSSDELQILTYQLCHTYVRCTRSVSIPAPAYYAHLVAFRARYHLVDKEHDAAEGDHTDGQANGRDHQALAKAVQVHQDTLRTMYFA

One experiment concerns the target AGO2 L192P (Homo sapiens, UniProt Q9UKV8 1-859, L192P;S387D;S824A;S828D;S831D;S834A). The experiment can be described thus: RNA Bind-n-Seq (nitrocellulose filter binding and sequencing); miR-122 guide loaded in AGO2; 60 min incubation; 30 mM Tris pH 8.0, 100 mM potassium acetate, 2 mM magnesium acetate, 0.5 mM TCEP, 0.005% NP-40, 0.01 mg/ml yeast tRNA; 3 nM AGO2-miR-122, 100 nM RNA library; 60; high values mean tight binding. The following applies: protein: recombinant; tags: His6 (N-terminal, pFastBac HTA). The procedure, abridged: (§1)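 Fold enrichment is each target's read fraction divided by its read fraction in the input library. Sf9 insect cells expressed His-tagged AGO2 from baculovirus; the protein was loaded with a synthetic guide RNA and purified by Ni-NTA and a biotinylated capture oligo. The bound RNA was extracted, reverse-transcribed, barcode-amplified and sequenced on Illumina.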
Regarding B1, the binding signal is 0.337 fold enrichment over input.
On the same count and under the same terms, to B2 belongs 0.445 fold enrichment over input; to B3, 0.357 fold enrichment over input; to B4, 0.34 fold enrichment over input.
The same measure, in the same setting: the figure for B5 is 0.391 fold enrichment over input; for B6 it is 0.336 fold enrichment over input; for B7 it is 0.475 fold enrichment over input.
Same read-out and setting: the figure for B8 is 0.369 fold enrichment over input.
On to B9, for which the binding signal is 0.362 fold enrichment over input.
The same measure, in the same setting: the figure for B10 is 0.418 fold enrichment over input; for B11 it is 0.362 fold enrichment over input.
Regarding B12, the binding signal is 0.382 fold enrichment over input.
On to B13, for which the binding signal is 0.333 fold enrichment over input.
Consider B14, for which the binding signal is 0.414 fold enrichment over input.
On the same count and under the same terms, to B15 belongs 0.347 fold enrichment over input; to B16, 0.352 fold enrichment over input; to B17, 0.335 fold enrichment over input.
Consider B18, for which the binding signal is 0.354 fold enrichment over input.
The same measure, in the same setting: to B19 belongs 0.377 fold enrichment over input.
In the case of B20, the binding signal is 0.348 fold enrichment over input.
The same measure, in the same setting: the figure for B21 is 0.345 fold enrichment over input; for B22 it is 0.349 fold enrichment over input.
Still for that read-out and setting: the figure for B23 is 0.408 fold enrichment over input.

For another experiment, the target named is AGO2 A367P (Homo sapiens, UniProt Q9UKV8 1-859, A367P;S387D;S824A;S828D;S831D;S834A). The description is as above. The following applies: protein: recombinant; tags: His6 (N-terminal, pFastBac HTA). The procedure, abridged:
as §1
B1: the binding signal is 0.123 fold enrichment over input.
Regarding B2, the binding signal was 0.167 fold enrichment over input.
With B3, the binding signal is 0.128 fold enrichment over input.
B4: the binding signal was 0.134 fold enrichment over input.
The same measure, in the same setting: to B5 belongs 0.155 fold enrichment over input.
B6: the binding signal was 0.13 fold enrichment over input.
The same measure, in the same setting: the figure for B7 is 0.166 fold enrichment over input; for B8 it is 0.149 fold enrichment over input.
Still for that read-out and setting: to B9 belongs 0.136 fold enrichment over input.
For the molecule B10, the binding signal was 0.125 fold enrichment over input.
Still for that read-out and setting: to B11 belongs 0.132 fold enrichment over input; to B12, 0.14 fold enrichment over input; to B13, 0.128 fold enrichment over input.
Take B14: the binding signal is 0.135 fold enrichment over input.
Still for that read-out and setting: the figure for B15 is 0.134 fold enrichment over input; for B16 it is 0.132 fold enrichment over input.
Regarding B17, the binding signal is 0.124 fold enrichment over input.
On the same count and under the same terms, the figure for B18 is 0.122 fold enrichment over input; for B19 it is 0.137 fold enrichment over input; for B20 it is 0.135 fold enrichment over input.
Same read-out and setting: to B21 belongs 0.138 fold enrichment over input.
With B23, the binding signal was 0.144 fold enrichment over input.

In the next experiment the target is AGO2 T357M (Homo sapiens, UniProt Q9UKV8 1-859, T357M;S387D;S824A;S828D;S831D;S834A). The description is as above. The following applies: protein: recombinant; tags: His6 (N-terminal, pFastBac HTA). In outline: as §1
Sequence of AGO2 T357M (Q9UKV8 whole entry T357M/S387D/S824A/S828D/S831D/S834A): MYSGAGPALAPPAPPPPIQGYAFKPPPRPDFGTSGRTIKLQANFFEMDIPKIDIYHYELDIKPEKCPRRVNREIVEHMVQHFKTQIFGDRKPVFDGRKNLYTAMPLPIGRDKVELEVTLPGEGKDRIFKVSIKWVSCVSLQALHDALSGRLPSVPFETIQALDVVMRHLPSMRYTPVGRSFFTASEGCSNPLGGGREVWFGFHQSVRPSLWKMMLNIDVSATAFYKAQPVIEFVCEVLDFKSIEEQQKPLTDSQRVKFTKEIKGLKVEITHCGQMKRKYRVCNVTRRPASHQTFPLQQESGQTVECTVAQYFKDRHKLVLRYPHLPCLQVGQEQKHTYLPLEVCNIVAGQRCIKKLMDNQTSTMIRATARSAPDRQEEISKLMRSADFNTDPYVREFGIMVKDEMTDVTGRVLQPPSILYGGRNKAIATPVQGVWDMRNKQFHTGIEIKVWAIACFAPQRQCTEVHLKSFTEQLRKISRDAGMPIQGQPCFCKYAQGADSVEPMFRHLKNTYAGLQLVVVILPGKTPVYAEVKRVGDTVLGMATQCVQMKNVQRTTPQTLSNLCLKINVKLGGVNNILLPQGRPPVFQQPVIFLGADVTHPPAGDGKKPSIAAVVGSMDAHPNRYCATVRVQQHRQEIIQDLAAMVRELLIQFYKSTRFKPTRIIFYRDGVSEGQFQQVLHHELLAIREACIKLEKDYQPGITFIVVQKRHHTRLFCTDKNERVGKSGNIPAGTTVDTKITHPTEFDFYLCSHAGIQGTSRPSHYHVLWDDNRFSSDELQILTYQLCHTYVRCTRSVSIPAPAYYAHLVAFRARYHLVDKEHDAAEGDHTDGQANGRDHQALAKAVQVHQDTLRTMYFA
For B1, the binding signal was 0.449 fold enrichment over input.
Same read-out and setting: the figure for B2 is 0.599 fold enrichment over input; for B3 it is 0.449 fold enrichment over input.
On the same count and under the same terms, the figure for B4 is 0.474 fold enrichment over input; for B5 it is 0.524 fold enrichment over input; for B6 it is 0.437 fold enrichment over input.
Consider B7, for which the binding signal is 0.561 fold enrichment over input.
As to B8, the binding signal is 0.584 fold enrichment over input.
On to B9, for which the binding signal was 0.536 fold enrichment over input.
Same read-out and setting: to B10 belongs 0.573 fold enrichment over input; to B11, 0.487 fold enrichment over input; to B12, 0.471 fold enrichment over input.
The same measure, in the same setting: to B13 belongs 0.424 fold enrichment over input; to B14, 0.6 fold enrichment over input.
As for B15, the binding signal is 0.37 fold enrichment over input.
As to B16, the binding signal was 0.47 fold enrichment over input.
On the same count and under the same terms, the figure for B17 is 0.452 fold enrichment over input; for B18 it is 0.399 fold enrichment over input; for B19 it is 0.463 fold enrichment over input.
B20: the binding signal was 0.496 fold enrichment over input.
Still for that read-out and setting: the figure for B21 is 0.498 fold enrichment over input; for B22 it is 0.475 fold enrichment over input.
The same measure, in the same setting: the figure for B23 is 0.544 fold enrichment over input.
